Assay results from the supplement of paper PMC6522484.
± gives the standard deviation of the averaged measurements.

Tests used:
DLD1 [1] = experiment: cell viability (CellTiter-Glo) relative to plate median (fraction of plate median); higher = more viable cells; settings: 5 µM; treatment time 24 h; reporter: 7TFP
Outline: (§1)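 Normalisation used webcellHTS2 in additive mode without log transformation, scaling each well's luminescence to the plate median. The luminescence was firefly luciferase or CellTiterGlo, read on a Tecan F500 from parallel plates of colorectal cancer cells stably transduced with lentiviral TCF/Wnt firefly luciferase reporters. Those cells had been given library compounds at a final 5 µM for 24 h, and two independent replicates were averaged.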

HCT116 = experiment: as above; settings: 5 µM; treatment time 24 h; reporter: TCF4/Wnt
Outline: as §1

SW480 [2] = experiment: as above; settings: 5 µM; treatment time 24 h; reporter: 7TFP
Outline: as §1

DLD1 [3] = experiment: TCF/Wnt firefly luciferase reporter signal relative to plate median (fraction of plate median); higher = higher Wnt reporter signal; settings: 5 µM; treatment time 24 h; reporter: 7TFP
Outline: as §1

SW480 [4] = experiment: as above; settings: 5 µM; treatment time 24 h; reporter: 7TFP
Outline: as §1

SMILES | cell viability (DLD1 [1]) | cell viability (HCT116) | cell viability (SW480 [2]) | TCF/Wnt firefly luciferase reporter signal (DLD1 [3]) | TCF/Wnt firefly luciferase reporter signal (SW480 [4])
COc1ccc(-c2cc(=O)c3cc(OC)ccc3o2)cc1 | 0.967 ± 0.031 | 0.964 ± 0.065 | 0.998 ± 0.059 | 1.17 ± 0.057 | 1.33 ± 0.014
OCc1c[nH]c2ccccc12 | 1.01 | 0.93 ± 0.03 | 0.948 ± 0.042 | 1.06 ± 0.064 | 0.992 ± 0.026
O=C1OCCN1/N=C/c1ccc([N+](=O)[O-])o1 | 0.984 ± 0.023 | 1.05 ± 0.028 | 0.999 ± 0.0014 | 1.1 ± 0.078 | 1.05 ± 0.078
O=C(O)c1cc(=O)c2cccc(O)c2[nH]1 | 0.932 ± 0.077 | 1.07 ± 0.1 | 0.946 ± 0.016 | 1.19 ± 0.014 | 1.15 ± 0.021
O=c1cc(-c2ccc(O)cc2)oc2cc(O[C@@H]3O[C@H](CO)[C@@H](O)[C@H](O)[C@H]3O)cc(O)c12 | 0.924 ± 0.044 | 1.06 ± 0.093 | 1 ± 0.038 | 1.02 ± 0.059 | 1.07 ± 0.078
O=C(O)c1cc(/N=N/c2ccc(S(=O)(=O)Nc3ccccn3)cc2)ccc1O | 0.992 ± 0.0042 | 1 ± 0.078 | 1.04 ± 0.057 | 0.899 ± 0.083 | 0.837 ± 0.02
O=c1c(O)c(-c2ccc(O)cc2O)oc2cc(O)cc(O)c12 | 1.11 ± 0.11 | 1.155 ± 0.0071 | 1.15 | 1.11 ± 0.099 | 1.11 ± 0.15
